SMILES strings stand for the structures. Several values for one entry are separate records, joined by “and”; a condition that tells them apart may be missing. Identical values can stand only once. Hit rate of the full screen: of about 16,000 compounds, about 960 (6%) were called active. The full list was thinned out, with actives kept by preference. Values without a mark were called inactive.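 Rule for the calls: active = compound fluorescence over control fluorescence at most 0.8, a quencher, or at least a set upper limit, an enhancer; inactive = ratio between 0.8 and the set upper limit.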

This is an account of results in PubChem BioAssay AID720488 (Milwaukee Institute for Drug Discovery, 2013).

A short description of this test: Cy5 fluorescence quenchers or enhancers, artefact control for HCV NS3 helicase inhibitor project, biochemical, ChemBridge library, Cy5 readout (AID 720488). The note with it: Cy5-dT15 DNA with NS3h, at 100 µM, actives lie on both sides, signal over control mean, under 1 quenches.
`O=C(CN1C(=O)c2ccc([N+](=O)[O-])cc2C1=O)Nc1cc(Cl)ccc1C(=O)O`: the fluorescence interference ratio is 0.984. With `COc1ccc(N2C(=O)C3C4C=CC(C4=C(C)C)C3C2=O)c([N+](=O)[O-])c1` (stereo not given), the fluorescence interference ratio was 0.887. For `O=C(NC(=S)Nc1ccc2oc(-c3cccnc3)nc2c1)c1ccc(Cl)cc1`, the fluorescence interference ratio was 0.998. Then `O=C1/C(=C\c2cccc(Br)c2)SC(=S)N1c1cccc(C(F)(F)F)c1`, with 0.626 (active); and `CCn1c(-c2ccc(OC)cc2)n[nH]c1=S`, with 1 and 1.01. As to `COC(=O)C1=C(C)N=c2s/c(=C/c3ccccc3OC(C)=O)c(=O)n2C1c1ccc(OC(C)=O)cc1` (stereo not given), the fluorescence interference ratio is 0.949.

On to `CC1CCN(c2ccc([N+](=O)[O-])c(SCCO)c2)CC1`, for which the fluorescence interference ratio is 0.613 (active). For the compound `COc1cc(NC(=O)c2ccc(Br)cc2)cc([N+](=O)[O-])c1`, the fluorescence interference ratio was 0.953. Regarding `CCOC(=O)c1ccc(NC(=O)C(=O)NCc2ccc(C)cc2)cc1`, the fluorescence interference ratio is 1. For `CC12OC3(CCCCC3)C(C)(OC13CCCCC3)O2`, the fluorescence interference ratio was 0.781 (active). In the case of `COc1ccc(N(CC(=O)NCc2ccncc2)S(=O)(=O)c2ccc(C)cc2)cc1`, the fluorescence interference ratio is 0.919.

Take `COc1ccc(C2CC(C(F)(F)F)n3nc(C(=O)N4CCN(c5ccc(F)cc5)CC4)c(Cl)c3N2)cc1` (stereo not given): the fluorescence interference ratio is 0.951. In the case of `COc1ccc(OC)c(S(=O)(=O)N2CCC(Cc3ccccc3)CC2)c1`, the fluorescence interference ratio was 0.968. Turning to `CC(=O)Nc1ccc(N2C(=O)C3C4CC(=O)C(c5ccccc54)C3C2=O)cc1` (stereo not given), the fluorescence interference ratio was 0.654 (active). For the compound `Cc1ccc(C2Nc3ccccc3C(=O)N2c2ccccc2)cc1` (stereo not given), the fluorescence interference ratio was 0.912.

Turning to `CCOc1ccccc1NC(=O)/C=C/c1ccc(Cl)cc1`, the fluorescence interference ratio is 1.34 (active). Then `Cc1cc(/C=N\O)c(C)n1-c1ccc(F)cc1`, with 0.964; and `CCOC(=O)C1CCN(C(=O)Nc2ccc(Cl)cc2)CC1`, with 1.01; and `CCOC(=O)c1[nH]c(=O)[nH]c1CSc1nccn1C`, with 1.03. To `Cc1ccc(NCC(O)COc2ccc(OCC(O)CNc3ccc(C)cc3C)cc2)c(C)c1` (stereo not given) belongs 1.06; to `Cc1cccc(N2C(=O)S/C(=C/c3ccc(N(C)C)cc3)C2=O)c1`, 0.733 (active). Then `COc1cc(/C=C2/SC(=S)N(c3c(C)n(C)n(-c4ccccc4)c3=O)C2=O)c([N+](=O)[O-])cc1OC`, with 0.991.

For `CCOc1ccc(C(=O)Nc2ccncc2)cc1`, the fluorescence interference ratio was 0.969. For the compound `CN1C(=O)/C(=C\c2ccccc2OCCOc2ccc(Br)cc2)SC1=S`, the fluorescence interference ratio is 1.14. Then `COc1ccc(NC(=O)C(=O)NCc2ccccn2)c(OC)c1`, with 1.03; and `COc1ccc(C(=O)Nc2nc3ccc(C)cc3s2)cc1Br`, with 1.23 (active); and `COc1ccc(C(=O)Nc2ccccc2)cc1NC(=O)C(C)Oc1ccccc1` (stereo not given), with 0.898.

Consider `O=[N+]([O-])c1ccc(N2CCN(S(=O)(=O)c3ccccc3)CC2)cc1N1CCOCC1`, for which the fluorescence interference ratio is 1.11. To `C=CCOc1ccccc1C=C1C(=O)NC(=O)NC1=O` belongs 0.999; to `O=C(NC(NC(=O)C(c1ccccc1)c1ccccc1)c1ccc(F)cc1)C(c1ccccc1)c1ccccc1`, 1.07. `O=C(/C=N/O)NCCCNCc1ccccc1`: the fluorescence interference ratio is 1.03.

Regarding `CCOc1ccc(-n2c(O)c(C=C3C=CC=N3)c(=O)[nH]c2=O)cc1`, the fluorescence interference ratio is 0.942. For `COc1ccc(C2=NN(C(C)=O)C(c3ccccc3)C2)cc1` (stereo not given), the fluorescence interference ratio is 1.05. Regarding `O=C1C2C3C=CC(C3=C(c3ccccc3)c3ccccc3)C2C(=O)N1c1cccc(C(F)(F)F)c1` (stereo not given), the fluorescence interference ratio is 1.02.

Regarding `O=C(NC(=S)Nc1ccc(-c2nc3cc(Cl)ccc3o2)cc1)c1ccco1`, the fluorescence interference ratio was 2.04 (active).

Take `NC(=O)NC(c1ccccc1)c1ccc(I)cc1` (stereo not given): the fluorescence interference ratio is 1.01. Then `COCCCNC(=O)CN(c1ccc(OC)cc1OC)S(=O)(=O)c1ccc(C)cc1`, with 1.23 (active). Then `CCN(CC)c1ccc(N2C(=O)/C(=C/c3ccc4c(c3)OCO4)SC2=S)cc1`, with 1.12; and `Nc1ccc(Sc2ccccc2[N+](=O)[O-])cc1`, with 0.899; and `CC(C)Oc1ccc(/C=C(/NC(=O)c2ccccc2)C(=O)Nc2ccccc2)cc1`, with 1.01.

In the case of `CC(=O)CC(=O)Nc1ccc2c(c1)OCCO2`, the fluorescence interference ratio was 1.13.

With `COC(=O)c1c(C)oc2ccc(OCC(=O)c3ccccc3)cc12`, the fluorescence interference ratio was 0.818. To `CC(C)(C)NC(=O)CN(c1cccc(C(F)(F)F)c1)S(C)(=O)=O` belongs 1.05; to `O=C(Nc1ccncc1)c1cc2ccccc2o1`, 0.446 (active); to `COc1ccc2c(c1)-c1c(ssc1=S)C(C)(C)N2C(=O)COc1ccccc1`, 0.931.

Turning to `CS(=O)(=O)N(CC(=O)N1CCOCC1)c1ccccc1Cl`, the fluorescence interference ratio is 0.989. With `COc1ccccc1NC(=O)CN(c1cccc([N+](=O)[O-])c1)S(=O)(=O)c1ccccc1`, the fluorescence interference ratio is 0.943.

With `C=CCOC(=O)C1=C(C)NC(C)=C(C(=O)OCC=C)C1c1cccs1`, the fluorescence interference ratio was 0.9. To `Cc1cc(C)cc(N2C(=O)NC(=O)/C(=C\c3ccc(F)cc3)C2=O)c1` belongs 1.02.

`Cc1ccc(S(=O)(=O)N2CCN(Cc3ccc(F)cc3)CC2)cc1`: the fluorescence interference ratio was 0.977.

For the compound `O=C(c1ccc(S(=O)(=O)N2CCOCC2)cc1)N1CCN(c2ccccc2)CC1`, the fluorescence interference ratio was 0.907. Then `Cn1cnc2c1c(=O)n(Cc1ccc(F)cc1)c(=O)n2C`, with 1.12; and `Cc1ccc(-c2cc(NC(=O)c3cccs3)n[nH]2)cc1`, with 0.923; and `O=c1oc2cc(OC/C=C/c3ccccc3)ccc2c2ccccc12`, with 1.11.

For `Cc1cccc(N=C2NC(=O)/C(=C\c3ccc([N+](=O)[O-])cc3)S2)c1C`, the fluorescence interference ratio is 0.748 (active). Then `Cc1cccc(NC(=O)COc2ccc3ccccc3c2)c1C`, with 1.12. Regarding `CS(=O)(=O)N(CC(=O)Nc1ccc(I)cc1)c1cccc(Cl)c1`, the fluorescence interference ratio was 0.92. As for `CCOC(=O)c1c(-c2ccc(C)cc2C)csc1NC(=S)NC(=O)c1ccccc1`, the fluorescence interference ratio was 1.21 (active). `O=C(NCC1OCCc2ccccc21)C(c1ccccc1)c1ccccc1` (stereo not given): the fluorescence interference ratio is 1.08.

For the compound `CNC(=O)C1CC(=O)N(c2ccc(F)cc2)C1` (stereo not given), the fluorescence interference ratio was 1.11.
